# Experiments:
# Test in all cases: DAPPL (digital affinity profiling via proximity ligation, sequencing); 10 mM Tris-HCl pH 7.5, 50 mM NaCl, 1 mM DTT, 4% glycerol, room temperature, 30 min; GST-TFs on glutathione beads, 16-mer random dsDNA library, 0.1% formaldehyde crosslink after washing; high values mean tight binding
# FEV = target: T1, FEV (Homo sapiens, UniProt Q99581 1-238); settings: protein: recombinant; tags: N-terminal GST; dsDNA, one strand shown
# T1 sequence: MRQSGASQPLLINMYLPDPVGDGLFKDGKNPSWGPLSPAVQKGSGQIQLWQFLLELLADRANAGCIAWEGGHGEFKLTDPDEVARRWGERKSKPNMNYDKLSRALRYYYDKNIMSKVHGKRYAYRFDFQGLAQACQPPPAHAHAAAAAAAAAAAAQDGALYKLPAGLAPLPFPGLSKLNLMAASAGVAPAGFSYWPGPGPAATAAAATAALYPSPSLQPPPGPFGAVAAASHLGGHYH
# Method in brief: (§1)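 Beads coated with glutathione captured GST-fused human transcription factors that had been expressed in yeast, and the factors were then given DNA barcodes and pooled with a tag-only sample. The pools were incubated with 200 nmole of a random double-stranded 16-mer DNA library in Tris/NaCl/DTT/glycerol buffer for 30 min at room temperature, washed, crosslinked with 0.1% formaldehyde and proximity-ligated with BsaI/T4 ligase at 37 °C for 1 h. PCR amplification and Illumina NextSeq500 sequencing came last. Binding signal is each hexamer's read frequency for a factor divided by its frequency for the tag-only sample.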
# ETV5 = ETV5 (Homo sapiens, UniProt P41161 1-510); settings: protein: recombinant; tags: N-terminal GST; dsDNA, one strand shown
# Method in brief: as §1
# HSF1 = HSF1 (Homo sapiens, UniProt Q00613 1-529); settings: protein: recombinant; tags: N-terminal GST; chain copies: 3; dsDNA, one strand shown
# Method in brief: as §1
# SPIC = target: T2, SPIC (Homo sapiens, UniProt Q8N5J4 1-248); settings: protein: recombinant; tags: N-terminal GST; dsDNA, one strand shown
# T2 sequence: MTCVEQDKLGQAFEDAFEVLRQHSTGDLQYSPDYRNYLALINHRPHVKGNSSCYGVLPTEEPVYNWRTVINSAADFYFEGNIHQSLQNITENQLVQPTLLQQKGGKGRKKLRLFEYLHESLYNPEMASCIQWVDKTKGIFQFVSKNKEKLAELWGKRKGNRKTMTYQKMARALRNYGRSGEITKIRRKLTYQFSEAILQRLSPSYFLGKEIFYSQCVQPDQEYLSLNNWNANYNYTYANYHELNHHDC
# Method in brief: as §1
# ELF4 = ELF4 (Homo sapiens, UniProt Q99607 1-663); settings: protein: recombinant; tags: N-terminal GST; dsDNA, one strand shown
# Method in brief: as §1
# ELK4 = target: T3, ELK4 (Homo sapiens, UniProt P28324-2 1-405); settings: protein: recombinant; tags: N-terminal GST; dsDNA, one strand shown
# T3 sequence: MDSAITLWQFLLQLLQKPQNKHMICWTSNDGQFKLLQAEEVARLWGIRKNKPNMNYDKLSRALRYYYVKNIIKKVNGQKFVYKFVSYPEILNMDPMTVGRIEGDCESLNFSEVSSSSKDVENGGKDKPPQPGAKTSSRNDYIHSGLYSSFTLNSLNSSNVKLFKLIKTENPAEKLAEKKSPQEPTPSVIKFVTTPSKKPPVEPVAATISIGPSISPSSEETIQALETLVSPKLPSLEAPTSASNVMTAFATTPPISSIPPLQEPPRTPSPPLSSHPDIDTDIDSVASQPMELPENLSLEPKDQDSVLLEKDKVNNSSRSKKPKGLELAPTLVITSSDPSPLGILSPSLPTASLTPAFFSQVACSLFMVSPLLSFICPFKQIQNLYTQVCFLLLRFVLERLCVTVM
# Method in brief: as §1
# ETV2 = target: T4, ETV2 (Homo sapiens, UniProt O00321 1-342); settings: protein: recombinant; tags: N-terminal GST; dsDNA, one strand shown
# T4 sequence: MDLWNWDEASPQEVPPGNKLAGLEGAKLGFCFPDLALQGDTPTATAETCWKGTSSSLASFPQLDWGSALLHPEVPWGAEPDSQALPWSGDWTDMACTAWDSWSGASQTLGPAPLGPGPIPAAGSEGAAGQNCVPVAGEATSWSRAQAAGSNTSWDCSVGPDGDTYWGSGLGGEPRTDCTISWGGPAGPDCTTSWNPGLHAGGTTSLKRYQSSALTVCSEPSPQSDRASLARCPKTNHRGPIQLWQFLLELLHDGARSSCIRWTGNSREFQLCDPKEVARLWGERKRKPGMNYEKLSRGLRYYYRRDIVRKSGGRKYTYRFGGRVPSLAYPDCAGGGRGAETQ
# Method in brief: as §1
# ELF3 = target: T5, ELF3 (Homo sapiens, UniProt P78545 1-371); settings: protein: recombinant; tags: N-terminal GST; dsDNA, one strand shown
# T5 sequence: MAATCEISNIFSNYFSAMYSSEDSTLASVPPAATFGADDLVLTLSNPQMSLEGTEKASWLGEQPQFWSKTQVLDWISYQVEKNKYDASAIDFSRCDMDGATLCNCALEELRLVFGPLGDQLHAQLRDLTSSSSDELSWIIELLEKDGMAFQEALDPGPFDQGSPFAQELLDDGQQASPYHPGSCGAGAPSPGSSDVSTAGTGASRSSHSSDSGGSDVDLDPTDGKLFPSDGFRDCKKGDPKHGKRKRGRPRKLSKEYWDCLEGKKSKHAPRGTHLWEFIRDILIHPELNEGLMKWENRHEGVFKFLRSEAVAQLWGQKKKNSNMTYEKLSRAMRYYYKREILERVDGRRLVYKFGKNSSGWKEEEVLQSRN
# Method in brief: as §1
# CRX = CRX (Homo sapiens, UniProt O43186 1-299); settings: protein: recombinant; tags: N-terminal GST; dsDNA, one strand shown
# Method in brief: as §1
# ETV1 = ETV1 (Homo sapiens, UniProt P50549 1-477); settings: protein: recombinant; tags: N-terminal GST; dsDNA, one strand shown
# Method in brief: as §1
# ERF = target: T6, ERF (Homo sapiens, UniProt P50548 1-548); settings: protein: recombinant; tags: N-terminal GST; dsDNA, one strand shown
# T6 sequence: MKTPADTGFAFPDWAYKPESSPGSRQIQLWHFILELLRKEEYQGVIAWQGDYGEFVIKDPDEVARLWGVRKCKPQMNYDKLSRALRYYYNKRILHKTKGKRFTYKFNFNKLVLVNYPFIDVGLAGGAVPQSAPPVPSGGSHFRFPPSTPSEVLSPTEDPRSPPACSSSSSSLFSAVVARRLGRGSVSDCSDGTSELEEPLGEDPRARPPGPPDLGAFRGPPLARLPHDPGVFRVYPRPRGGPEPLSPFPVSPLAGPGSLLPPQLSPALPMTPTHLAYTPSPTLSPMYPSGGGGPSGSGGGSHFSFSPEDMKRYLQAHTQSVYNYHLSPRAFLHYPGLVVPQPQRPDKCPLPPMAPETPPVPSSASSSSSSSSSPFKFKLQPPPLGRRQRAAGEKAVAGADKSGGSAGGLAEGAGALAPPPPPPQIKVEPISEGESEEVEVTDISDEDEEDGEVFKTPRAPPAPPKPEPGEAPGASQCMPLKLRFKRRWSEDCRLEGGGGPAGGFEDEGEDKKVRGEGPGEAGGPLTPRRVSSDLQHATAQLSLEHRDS
# Method in brief: as §1
# ETV3L = target: T7, ETV3L (Homo sapiens, UniProt Q6ZN32 1-361); settings: protein: recombinant; tags: N-terminal GST; dsDNA, one strand shown
# T7 sequence: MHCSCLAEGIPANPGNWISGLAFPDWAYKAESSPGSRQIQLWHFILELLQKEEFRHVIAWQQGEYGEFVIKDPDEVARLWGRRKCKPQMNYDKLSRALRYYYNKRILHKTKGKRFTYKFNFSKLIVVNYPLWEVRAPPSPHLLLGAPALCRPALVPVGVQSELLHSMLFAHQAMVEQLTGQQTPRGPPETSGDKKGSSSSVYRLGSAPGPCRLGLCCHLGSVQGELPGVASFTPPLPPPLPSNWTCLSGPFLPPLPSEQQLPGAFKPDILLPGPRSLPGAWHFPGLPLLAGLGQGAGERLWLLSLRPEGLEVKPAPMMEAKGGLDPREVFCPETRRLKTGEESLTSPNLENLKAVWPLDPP
# Method in brief: as §1
# ETS2 = target: T8, ETS2 (Homo sapiens, UniProt P15036 1-469); settings: protein: recombinant; tags: N-terminal GST; dsDNA, one strand shown
# T8 sequence: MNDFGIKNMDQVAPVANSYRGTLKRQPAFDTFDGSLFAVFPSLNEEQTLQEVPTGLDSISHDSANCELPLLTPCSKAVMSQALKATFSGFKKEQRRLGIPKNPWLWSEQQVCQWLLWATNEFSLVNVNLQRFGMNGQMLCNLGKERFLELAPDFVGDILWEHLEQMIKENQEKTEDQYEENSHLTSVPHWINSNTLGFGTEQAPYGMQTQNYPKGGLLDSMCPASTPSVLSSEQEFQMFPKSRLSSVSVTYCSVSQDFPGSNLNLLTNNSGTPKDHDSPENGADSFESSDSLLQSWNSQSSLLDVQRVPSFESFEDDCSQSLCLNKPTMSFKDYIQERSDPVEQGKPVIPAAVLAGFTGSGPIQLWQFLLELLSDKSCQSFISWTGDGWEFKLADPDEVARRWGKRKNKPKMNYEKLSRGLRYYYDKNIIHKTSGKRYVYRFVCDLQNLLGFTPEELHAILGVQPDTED
# Method in brief: as §1
# SPDEF = target: T9, SPDEF (Homo sapiens, UniProt O95238 1-335); settings: protein: recombinant; tags: N-terminal GST; dsDNA, one strand shown
# T9 sequence: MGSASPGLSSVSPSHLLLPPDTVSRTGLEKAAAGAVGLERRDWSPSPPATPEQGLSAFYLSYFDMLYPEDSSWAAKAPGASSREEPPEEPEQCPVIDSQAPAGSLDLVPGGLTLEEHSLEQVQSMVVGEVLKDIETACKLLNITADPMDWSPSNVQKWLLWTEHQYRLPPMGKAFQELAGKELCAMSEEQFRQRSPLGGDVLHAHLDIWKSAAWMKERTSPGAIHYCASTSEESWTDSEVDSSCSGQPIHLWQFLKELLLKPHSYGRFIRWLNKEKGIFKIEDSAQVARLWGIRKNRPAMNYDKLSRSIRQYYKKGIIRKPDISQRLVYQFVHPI
# Method in brief: as §1
# ETV7 = target: T10, ETV7 (Homo sapiens, UniProt Q9Y603 1-341); settings: protein: recombinant; tags: N-terminal GST; dsDNA, one strand shown
# T10 sequence: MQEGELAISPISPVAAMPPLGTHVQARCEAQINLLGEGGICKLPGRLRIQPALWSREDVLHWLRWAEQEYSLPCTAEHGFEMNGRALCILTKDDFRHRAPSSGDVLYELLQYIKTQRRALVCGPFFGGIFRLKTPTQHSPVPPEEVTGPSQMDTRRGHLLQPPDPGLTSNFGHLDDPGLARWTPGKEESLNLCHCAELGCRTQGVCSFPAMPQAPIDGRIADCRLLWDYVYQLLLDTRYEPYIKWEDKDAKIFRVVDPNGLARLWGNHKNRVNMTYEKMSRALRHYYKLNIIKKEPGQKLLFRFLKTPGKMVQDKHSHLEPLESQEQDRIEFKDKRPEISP
# Method in brief: as §1
# ELF5 = target: T11, ELF5 (Homo sapiens, UniProt Q9UKW6-2 1-255); settings: protein: recombinant; tags: N-terminal GST; dsDNA, one strand shown
# T11 sequence: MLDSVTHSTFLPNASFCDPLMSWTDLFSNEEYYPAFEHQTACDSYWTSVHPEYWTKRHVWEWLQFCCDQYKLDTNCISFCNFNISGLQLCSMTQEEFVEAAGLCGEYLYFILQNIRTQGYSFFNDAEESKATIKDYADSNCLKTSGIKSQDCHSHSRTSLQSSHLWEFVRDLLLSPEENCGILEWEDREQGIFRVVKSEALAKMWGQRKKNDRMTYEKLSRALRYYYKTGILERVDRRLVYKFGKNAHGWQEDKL
# Method in brief: as §1
# ETV3 = target: T12, ETV3 (Homo sapiens, UniProt P41162-2 1-143); settings: protein: recombinant; tags: N-terminal GST; dsDNA, one strand shown
# T12 sequence: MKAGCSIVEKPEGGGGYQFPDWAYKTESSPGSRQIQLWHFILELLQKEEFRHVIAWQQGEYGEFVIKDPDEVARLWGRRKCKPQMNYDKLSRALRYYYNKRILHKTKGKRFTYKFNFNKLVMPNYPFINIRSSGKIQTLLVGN
# Method in brief: as §1
# ETV6 = ETV6 (Homo sapiens, UniProt P41212 1-452); settings: protein: recombinant; tags: N-terminal GST; dsDNA, one strand shown
# Method in brief: as §1
# ETV1, sequence (P50549 whole entry): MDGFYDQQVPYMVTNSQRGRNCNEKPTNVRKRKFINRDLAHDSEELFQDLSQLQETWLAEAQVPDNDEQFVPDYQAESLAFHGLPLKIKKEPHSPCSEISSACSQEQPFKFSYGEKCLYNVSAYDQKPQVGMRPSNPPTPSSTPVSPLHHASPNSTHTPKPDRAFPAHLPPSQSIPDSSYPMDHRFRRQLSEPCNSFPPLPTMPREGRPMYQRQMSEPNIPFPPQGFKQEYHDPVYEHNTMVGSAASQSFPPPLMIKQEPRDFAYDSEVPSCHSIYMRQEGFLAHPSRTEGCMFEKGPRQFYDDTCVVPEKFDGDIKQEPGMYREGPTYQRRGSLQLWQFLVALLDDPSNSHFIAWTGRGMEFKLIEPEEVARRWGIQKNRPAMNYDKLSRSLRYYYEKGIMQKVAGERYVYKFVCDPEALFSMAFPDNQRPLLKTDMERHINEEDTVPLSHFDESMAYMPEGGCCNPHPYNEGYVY
# HSF1, sequence (Q00613 whole entry): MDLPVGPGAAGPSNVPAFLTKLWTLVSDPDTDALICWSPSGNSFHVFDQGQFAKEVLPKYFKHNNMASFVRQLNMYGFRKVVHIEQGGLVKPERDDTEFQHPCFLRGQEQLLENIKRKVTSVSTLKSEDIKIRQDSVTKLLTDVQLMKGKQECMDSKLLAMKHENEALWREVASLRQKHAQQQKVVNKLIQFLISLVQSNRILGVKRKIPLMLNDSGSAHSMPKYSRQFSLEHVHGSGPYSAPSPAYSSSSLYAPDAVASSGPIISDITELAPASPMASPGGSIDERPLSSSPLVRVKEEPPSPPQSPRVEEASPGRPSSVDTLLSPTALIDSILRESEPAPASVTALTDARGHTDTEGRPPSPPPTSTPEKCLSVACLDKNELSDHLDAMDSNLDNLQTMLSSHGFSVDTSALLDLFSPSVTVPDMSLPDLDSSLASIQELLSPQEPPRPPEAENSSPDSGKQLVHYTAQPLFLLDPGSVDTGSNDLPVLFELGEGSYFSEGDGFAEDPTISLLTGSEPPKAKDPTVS
# ELF4, sequence (Q99607 whole entry): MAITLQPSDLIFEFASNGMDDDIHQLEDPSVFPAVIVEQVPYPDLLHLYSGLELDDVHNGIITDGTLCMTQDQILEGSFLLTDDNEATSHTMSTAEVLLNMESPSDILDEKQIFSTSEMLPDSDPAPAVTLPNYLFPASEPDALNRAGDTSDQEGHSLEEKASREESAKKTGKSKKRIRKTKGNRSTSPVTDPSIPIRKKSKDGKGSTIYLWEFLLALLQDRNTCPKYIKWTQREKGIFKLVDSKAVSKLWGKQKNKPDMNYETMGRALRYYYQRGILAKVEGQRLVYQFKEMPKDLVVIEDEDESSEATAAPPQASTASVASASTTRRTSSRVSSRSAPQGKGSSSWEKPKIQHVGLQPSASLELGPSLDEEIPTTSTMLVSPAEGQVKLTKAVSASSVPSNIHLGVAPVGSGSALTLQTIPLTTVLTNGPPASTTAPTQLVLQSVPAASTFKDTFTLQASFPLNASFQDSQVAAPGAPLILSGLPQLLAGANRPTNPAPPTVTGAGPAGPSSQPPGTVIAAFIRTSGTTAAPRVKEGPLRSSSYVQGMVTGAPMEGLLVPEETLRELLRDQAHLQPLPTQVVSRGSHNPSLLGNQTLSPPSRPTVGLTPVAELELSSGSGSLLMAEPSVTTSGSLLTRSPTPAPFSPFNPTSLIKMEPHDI
# ETV5, sequence (P41161 whole entry): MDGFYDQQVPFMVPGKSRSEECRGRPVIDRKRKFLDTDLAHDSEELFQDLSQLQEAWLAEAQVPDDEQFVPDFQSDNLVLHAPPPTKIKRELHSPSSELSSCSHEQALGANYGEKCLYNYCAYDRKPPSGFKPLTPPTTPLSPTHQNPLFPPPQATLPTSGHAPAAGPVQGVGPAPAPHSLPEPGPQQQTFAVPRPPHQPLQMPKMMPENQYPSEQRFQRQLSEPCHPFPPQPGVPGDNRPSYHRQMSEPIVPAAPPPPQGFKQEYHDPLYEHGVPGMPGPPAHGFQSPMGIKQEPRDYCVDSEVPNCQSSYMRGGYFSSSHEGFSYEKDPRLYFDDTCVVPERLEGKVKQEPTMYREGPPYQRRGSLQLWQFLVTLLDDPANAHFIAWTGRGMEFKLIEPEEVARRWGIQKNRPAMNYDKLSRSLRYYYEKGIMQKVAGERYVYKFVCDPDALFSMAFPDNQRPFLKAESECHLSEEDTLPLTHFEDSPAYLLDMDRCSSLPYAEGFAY
# CRX, sequence (O43186 whole entry): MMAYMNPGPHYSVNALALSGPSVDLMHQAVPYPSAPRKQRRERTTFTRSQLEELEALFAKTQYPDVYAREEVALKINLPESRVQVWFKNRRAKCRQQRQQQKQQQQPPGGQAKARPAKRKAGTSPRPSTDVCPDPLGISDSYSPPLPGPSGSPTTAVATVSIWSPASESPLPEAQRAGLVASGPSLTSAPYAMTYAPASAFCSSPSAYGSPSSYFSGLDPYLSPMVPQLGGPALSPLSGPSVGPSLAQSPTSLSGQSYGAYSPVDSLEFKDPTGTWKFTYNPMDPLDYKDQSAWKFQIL
# ETV6, sequence (P41212 whole entry): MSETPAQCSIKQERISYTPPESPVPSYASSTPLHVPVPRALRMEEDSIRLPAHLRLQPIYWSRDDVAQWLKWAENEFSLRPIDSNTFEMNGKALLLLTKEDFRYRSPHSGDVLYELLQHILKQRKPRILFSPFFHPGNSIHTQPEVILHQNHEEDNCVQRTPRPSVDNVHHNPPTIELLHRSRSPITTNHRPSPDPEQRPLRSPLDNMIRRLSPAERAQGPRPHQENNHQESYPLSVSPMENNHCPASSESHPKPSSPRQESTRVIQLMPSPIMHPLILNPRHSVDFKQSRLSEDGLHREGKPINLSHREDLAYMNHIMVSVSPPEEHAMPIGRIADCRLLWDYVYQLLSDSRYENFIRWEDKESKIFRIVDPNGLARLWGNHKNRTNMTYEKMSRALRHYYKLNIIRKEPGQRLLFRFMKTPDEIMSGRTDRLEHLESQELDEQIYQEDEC
sequence,measurement,setting,value
AGCCTT,binding signal,FEV,"1.15 fold enrichment (6-mer frequency, TF over GST control)"
same,binding signal,ETV5,"1.13 fold enrichment (6-mer frequency, TF over GST control)"
same,binding signal,HSF1,"1.26 fold enrichment (6-mer frequency, TF over GST control)"
same,binding signal,SPIC,"1.17 fold enrichment (6-mer frequency, TF over GST control)"
same,binding signal,ELF4,"1.18 fold enrichment (6-mer frequency, TF over GST control)"
same,binding signal,ELK4,"1.03 fold enrichment (6-mer frequency, TF over GST control)"
same,binding signal,ETV2,"1.2 fold enrichment (6-mer frequency, TF over GST control)"
same,binding signal,ELF3,"1.23 fold enrichment (6-mer frequency, TF over GST control)"
same,binding signal,CRX,"1.42 fold enrichment (6-mer frequency, TF over GST control)"
same,binding signal,ETV1,"1.17 fold enrichment (6-mer frequency, TF over GST control)"
same,binding signal,ERF,"1.21 fold enrichment (6-mer frequency, TF over GST control)"
same,binding signal,ETV3L,"1.11 fold enrichment (6-mer frequency, TF over GST control)"
same,binding signal,ETS2,"1.07 fold enrichment (6-mer frequency, TF over GST control)"
same,binding signal,SPDEF,"1.02 fold enrichment (6-mer frequency, TF over GST control)"
same,binding signal,ETV7,"1.1 fold enrichment (6-mer frequency, TF over GST control)"
same,binding signal,ELF5,"1.1 fold enrichment (6-mer frequency, TF over GST control)"
same,binding signal,ETV3,"1.18 fold enrichment (6-mer frequency, TF over GST control)"
same,binding signal,ETV6,"1.08 fold enrichment (6-mer frequency, TF over GST control)"

# Source: PMC7862700, “An all-to-all approach to the identification of sequence-specific readers for epigenetic DNA modifications on cytosine”
